Data: PubChem BioAssay (Tox21)
Results filed as inconclusive are left out. The source made the active and inactive calls. Unless noted, calls come from the whole dose curve; as a rule, active = well fitted curve in the direction sought with a large enough effect in the repeat runs; inconclusive = weak or mixed curves; inactive = no such curve, though single readings can be large; an effect the other way counts as inactive or inconclusive.

How the values were obtained:
[1] = qHTS assay to identify small molecule antagonists of the peroxisome proliferator-activated receptor delta (PPARd) signaling pathway - cell viability counter screen (AID 743213); note: nearly all actives have a fitted effect of over 50% in size
Summary of the method: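 In this counter screen, HEK293H cells carrying a UAS-beta-lactamase reporter are co-treated with test compounds and 300 nM L165041 (final) for 17 h at 37 C; cell viability is quantified by CellTiter-Glo luminescence.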

[2] = target: Peroxisome proliferator-activated receptor delta (Homo sapiens) (UniProt Q03181); assay: qHTS assay to identify small molecule antagonists of the peroxisome proliferator-activated receptor delta (PPARd) signaling pathway (AID 743215; active = well fitted inhibition curve with a large enough effect in the signal ratio in the repeat runs, not every such curve was filed as active; the % refers to the signal ratio;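 note: cells stimulated with agonist L165041 at 300 nM final during compound exposure; series mostly up to about 62 µM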)
Summary of the method: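 PPARd UAS-bla HEK293H cells were pre-incubated 5 h at 37 C, then given test compounds in DMSO plus agonist L165041 (300 nM final). After 17 h at 37 C, beta-lactamase FRET substrate was added; fluorescence read after 2 h at room temperature.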

[3] = qHTS assay to identify small molecule agonists of the farnesoid-X-receptor (FXR) signaling pathway - cell viability counter screen (AID 743218); note: nearly all actives have a fitted effect of over 45% in size
Summary of the method: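 FXR-UAS-bla HEK 293T cells, plated 5 h at 37 C, were exposed to compounds for 16 h at 37 C. CellTiter-Glo was then added to the same wells as the bla readout; luminescence read after 30 min at room temperature.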

[4] = qHTS assay to identify small molecule antagonists of the farnesoid-X-receptor (FXR) signaling pathway - cell viability counter screen (AID 743221; active = well fitted cell-killing curve with a large enough effect in the repeat runs, not every such curve was filed as active; note: nearly all actives have a fitted effect of over 50% in size)
Summary of the method: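 In GeneBLAzer FXR-UAS-bla HEK 293T cells stimulated with 50 uM chenodeoxycholic acid (final), compounds acted for 16 h at 37 C. Viability was assessed afterwards by CellTiter-Glo luminescence.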

[5] = target: Vitamin D3 receptor (Homo sapiens) (UniProt P11473); assay: qHTS assay to identify small molecule agonists of the vitamin D receptor (VDR) signaling pathway (AID 743222; calls by dose curve)
Summary of the method: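 VDR-bla cells were plated 4 h at 37C/5% CO2, then exposed to compounds in DMSO for 16 h. After LiveBLAzer B/G FRET substrate addition and 2 h at room temperature, beta-lactamase reporter fluorescence was read.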

[6] = qHTS assay to identify small molecule agonists of the vitamin D receptor (VDR) signaling pathway - cell viability counter screen (AID 743224); note: series mostly up to about 63 µM; nearly all actives have a fitted effect of over 50% in size
Summary of the method: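 VDR-bla cells were preincubated 4 h at 37C/5% CO2, then exposed to compounds for 16 h. After the 2 h room-temperature bla FRET read, CellTiter-Glo was added to the same wells and luminescence read after 30 min.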

[7] = qHTS assay to identify small molecule antagonists of the vitamin D receptor (VDR) signaling pathway - cell viability counter screen (AID 743225); note: nearly all actives have a fitted effect of over 50% in size
Summary of the method: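 Luminescent cell viability (CellTiter-Glo) in VDR-bla HEK 293T cells after 16 h compound exposure at 37C in the presence of 3 nM final 1-alpha,25-dihydroxy vitamin D3.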

[8] = qHTS assay to identify small molecule agonists of the NFkB signaling pathway (AID 1159509; active = well fitted curve in the direction sought with a large enough effect in the signal ratio in the repeat runs, not every such curve was filed as active; the % refers to the signal ratio; note: series mostly up to about 61 µM)
Summary of the method: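 NFkB-bla ME-180 cells carry a beta-lactamase reporter under an NF-kB response element. They were plated overnight, then exposed to compounds for 5 h at 37 C. Read-out is LiveBLAzer FRET after 1.5 hr at room temperature (405 nm excitation; 460/530 nm emission).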

[9] = qHTS assay to identify small molecule agonists of the NFkB signaling pathway - cell viability counter screen (AID 1159515; calls by dose curve; note: series mostly up to about 61 µM; nearly all actives have a fitted effect of over 55% in size)
Summary of the method: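 NFkB-bla ME-180 cells, 2,000/well, were plated overnight at 37 C, 5% CO2, then exposed to compounds in DMSO for 5 hr. After the bla FRET read, CellTiter-Glo was added to the same wells; luminescence was read after 30 min at room temperature.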

[10] = qHTS assay to identify small molecule agonists of the endoplasmic reticulum stress response signaling pathway (AID 1159516; active = well fitted activation curve with a large enough effect in the signal ratio in the repeat runs, not every such curve was filed as active; the % refers to the signal ratio)
Summary of the method: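 CellSensor ESRE-bla HeLa cells, carrying a beta-lactamase reporter driven by the ER stress response element, were plated overnight and exposed to compounds for 5 hr at 37 C. Reporter activity was read as FRET substrate fluorescence after 2 hr at room temperature.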

[11] = qHTS assay to identify small molecule agonists of the endoplasmic reticulum stress response signaling pathway - cell viability counter screen (AID 1159517; calls by dose curve)
Summary of the method: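 HeLa cells carrying an ESRE-driven beta-lactamase reporter receive compound for 5 hr at 37 C. Cell viability is then gauged with CellTiter-Glo by luminescence, 30 min at room temperature.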

[12] = qHTS assay to identify small molecule antagonists of the retinoid-related orphan receptor gamma (ROR-gamma) signaling pathway - cell viability counter screen (AID 1159520); note: nearly all actives have a fitted effect of over 50% in size
Summary of the method: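 Cytotoxicity was read from cellular ATP (CellTiter-Glo luminescence) after 16 hr at 37 C with 1 uM doxycycline induction. The inducer was added 2 hr after compound transfer to Tet-on ROR gamma CHO cells.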

[13] = target: Nuclear receptor ROR-gamma (Homo sapiens) (UniProt P51449); assay: qHTS assay to identify small molecule antagonists of the retinoid-related orphan receptor gamma (ROR-gamma) signaling pathway (AID 1159521)
Summary of the method: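 CHO cells expressing RORγ under a TET-on promoter, luciferase under RORE control. Dox 1 uM final, 16 h; compounds added 2 h prior. Luminescence decrease measured.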

[14] = qHTS assay to identify small molecule agonists of the AP-1 signaling pathway - cell viability counter screen (AID 1159525; calls by dose curve; note: nearly all actives have a fitted effect of over 55% in size)
Summary of the method: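 Luminescent ATP readout (Cell Titer Glo, 30 min RT), normalised to DMSO and tetra n-octyl ammonium bromide controls. Cells were ME-180 AP-1-bla in 0.5% dialyzed FBS Opti-MEM, with a 5 h, 37 °C compound exposure.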

[15] = qHTS assay to identify small molecule agonists of the AP-1 signaling pathway (AID 1159526; calls by dose curve)
[16] = target: Bile acid receptor (Homo sapiens) (UniProt Q96RI1); assay: qHTS assay to identify small molecule antagonists of the farnesoid-X-receptor (FXR) signaling pathway (AID 743217; active = well fitted inhibition curve with a large enough effect in the signal ratio in the repeat runs, not every such curve was filed as active; the % refers to the signal ratio)
Summary of the method: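 FXR-UAS-bla HEK 293T cells pre-incubated 5 h at 37 °C, then exposed to compounds with chenodeoxycholic acid (50 uM final) for 16 h at 37 °C. Beta-lactamase reporter read by LiveBLAzer B/G FRET substrate fluorescence after 2 h at room temperature.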

[17] = target: Bile acid receptor (Homo sapiens) (UniProt Q96RI1); assay: qHTS assay to identify small molecule agonists of the farnesoid-X-receptor (FXR) signaling pathway (AID 743220; active = well fitted activation curve with a large enough effect in the signal ratio in the repeat runs, not every such curve was filed as active; the % refers to the signal ratio)
Summary of the method: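 Beta-lactamase reporter under UAS control in GeneBLAzer FXR HEK 293T cells (5000/well) measured with LiveBLAzer FRET substrate after 2 h at room temperature. Compound exposure lasted 16 h at 37C.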

[18] = target: Vitamin D3 receptor (Homo sapiens) (UniProt P11473); assay: qHTS assay to identify small molecule antagonists of the vitamin D receptor (VDR) signaling pathway (AID 743223; active = well fitted inhibition curve with a large enough effect in the signal ratio in the repeat runs, not every such curve was filed as active; the % refers to the signal ratio)
Summary of the method: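 Agonist 1alpha,25-dihydroxyvitamin D3 (3 nM in well) was added with each compound to VDR-bla cells preincubated 4 h. Cells stood 16 h at 37C, then FRET substrate 2 h at room temperature; fluorescence intensity recorded.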

Measured: Potency

Vitamin D3 receptor (Homo sapiens), sequence (P11473 whole entry, looked up): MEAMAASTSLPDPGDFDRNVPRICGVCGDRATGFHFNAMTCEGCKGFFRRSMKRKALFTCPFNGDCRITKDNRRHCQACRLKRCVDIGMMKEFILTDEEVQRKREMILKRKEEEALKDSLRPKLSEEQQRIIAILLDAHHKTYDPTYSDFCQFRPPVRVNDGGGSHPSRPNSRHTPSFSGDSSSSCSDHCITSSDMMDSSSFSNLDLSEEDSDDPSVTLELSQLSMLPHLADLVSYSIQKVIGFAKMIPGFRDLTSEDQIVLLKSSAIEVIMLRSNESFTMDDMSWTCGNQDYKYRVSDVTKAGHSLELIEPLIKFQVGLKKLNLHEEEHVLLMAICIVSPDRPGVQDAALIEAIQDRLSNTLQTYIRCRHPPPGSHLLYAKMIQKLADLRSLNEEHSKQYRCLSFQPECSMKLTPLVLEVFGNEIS
Bile acid receptor (Homo sapiens), sequence (Q96RI1 whole entry, looked up): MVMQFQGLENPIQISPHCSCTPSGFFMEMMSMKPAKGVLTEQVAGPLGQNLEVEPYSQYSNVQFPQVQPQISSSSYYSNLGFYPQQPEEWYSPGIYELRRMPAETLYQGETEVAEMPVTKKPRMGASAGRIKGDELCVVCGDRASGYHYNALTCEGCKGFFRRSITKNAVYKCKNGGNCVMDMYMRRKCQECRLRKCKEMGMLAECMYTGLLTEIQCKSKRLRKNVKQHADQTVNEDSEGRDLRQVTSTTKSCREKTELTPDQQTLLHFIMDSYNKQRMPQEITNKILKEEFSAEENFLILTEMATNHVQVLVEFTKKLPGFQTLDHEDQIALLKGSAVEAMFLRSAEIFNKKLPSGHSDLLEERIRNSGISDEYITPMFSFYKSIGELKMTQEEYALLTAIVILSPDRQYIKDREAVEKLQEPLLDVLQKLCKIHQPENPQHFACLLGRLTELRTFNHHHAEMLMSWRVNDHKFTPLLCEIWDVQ
Peroxisome proliferator-activated receptor delta (Homo sapiens), sequence (Q03181 whole entry, looked up): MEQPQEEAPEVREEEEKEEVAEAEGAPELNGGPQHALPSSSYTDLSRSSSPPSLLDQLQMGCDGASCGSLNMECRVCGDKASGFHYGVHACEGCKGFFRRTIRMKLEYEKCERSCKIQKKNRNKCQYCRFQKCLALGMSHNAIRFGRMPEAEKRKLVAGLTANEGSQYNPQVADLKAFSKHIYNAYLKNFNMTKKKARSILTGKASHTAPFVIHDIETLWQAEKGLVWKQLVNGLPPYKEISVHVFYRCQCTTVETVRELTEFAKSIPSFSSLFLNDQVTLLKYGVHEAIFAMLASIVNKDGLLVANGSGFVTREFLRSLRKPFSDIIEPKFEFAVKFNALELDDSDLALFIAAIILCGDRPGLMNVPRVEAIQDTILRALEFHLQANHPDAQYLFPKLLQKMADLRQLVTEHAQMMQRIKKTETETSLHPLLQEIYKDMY

SCCOCCOCCS
not listed: [16] | [17] | [18]
inactive: all other assays above

O=C(O)COCC(=O)O
not listed: [2] | [5] | [7]
inactive: all other assays above

CCOc1ccc2c(c1)C(C)CC(C)(C)N2 (configuration not stated)
not listed: [5]
inactive: all other assays above
